Measurements taken from PubChem BioAssay AID504708 (Sanford-Burnham Center for Chemical Genomics, 2011).
The list shows a part of the results. Active and inactive are the calls of the source.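 How the source made its calls: active means inhibition at or below a set negative limit, negative inhibition meaning the enzyme was activated; inactive means the rest.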

The molecules below were run against Hexokinase HKDC1 (Homo sapiens) (UniProt Q2TB90) (assay: HKDC1 hexokinase activators, confirmation, biochemical, single concentration (AID 504708)). Settings: recombinant HKDC1, G6PDH/diaphorase resazurin fluorescence; at 20 µM; hits give low values.
Chain of Hexokinase HKDC1 (Homo sapiens) (Q2TB90 whole entry, looked up): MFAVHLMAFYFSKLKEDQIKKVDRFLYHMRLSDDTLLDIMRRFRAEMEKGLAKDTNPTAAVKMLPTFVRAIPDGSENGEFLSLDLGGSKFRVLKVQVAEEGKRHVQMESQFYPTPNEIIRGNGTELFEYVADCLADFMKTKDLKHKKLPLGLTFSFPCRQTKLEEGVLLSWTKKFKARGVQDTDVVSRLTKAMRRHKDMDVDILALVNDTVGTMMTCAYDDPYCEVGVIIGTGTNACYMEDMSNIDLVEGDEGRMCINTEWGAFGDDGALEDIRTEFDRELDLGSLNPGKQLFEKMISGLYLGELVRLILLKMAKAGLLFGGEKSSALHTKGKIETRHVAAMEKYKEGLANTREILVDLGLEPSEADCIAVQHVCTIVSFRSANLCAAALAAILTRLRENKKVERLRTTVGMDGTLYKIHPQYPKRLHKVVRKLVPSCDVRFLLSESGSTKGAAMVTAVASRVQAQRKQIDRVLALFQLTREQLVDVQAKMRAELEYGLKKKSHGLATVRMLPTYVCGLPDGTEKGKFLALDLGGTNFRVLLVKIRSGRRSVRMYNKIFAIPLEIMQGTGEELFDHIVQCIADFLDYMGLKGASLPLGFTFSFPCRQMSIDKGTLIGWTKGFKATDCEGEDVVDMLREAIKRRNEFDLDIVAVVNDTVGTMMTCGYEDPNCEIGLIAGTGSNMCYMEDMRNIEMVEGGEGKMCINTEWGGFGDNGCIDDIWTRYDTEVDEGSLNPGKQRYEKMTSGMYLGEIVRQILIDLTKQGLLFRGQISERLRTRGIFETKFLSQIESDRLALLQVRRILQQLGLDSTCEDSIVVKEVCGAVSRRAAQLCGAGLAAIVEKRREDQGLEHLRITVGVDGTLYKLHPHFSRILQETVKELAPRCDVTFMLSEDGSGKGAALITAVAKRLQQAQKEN

| SMILES | inhibition |
| --- | --- |
| COc1ccc(NC(=O)CSc2ccc(-c3ccco3)nn2)c(OC)c1 | 70.8% (inactive) |
| Cc1ccc(N(Cc2cc(=O)[nH]c3ccccc23)C(=O)CCl)cc1 | 34.5% (inactive) |
| Cc1ccc(C(=O)O)cc1-c1ccc(/C=C2\SC(=O)N(CC(=O)Nc3ccc4c(c3)OCO4)C2=O)o1 | 13.9% (inactive) |
| COc1ccc2c(c1)c(=Cc1ccc(N(C)C)cc1)c1cc(-c3ccccc3)[n+](C)n12 | 31.2% (inactive) |
| O=S(=O)(Nc1ccc(O)c2ccccc12)c1ccc(OC(F)(F)F)cc1 | 19.8% (inactive) |
| CN1c2ccc(C=O)c3c(C=O)ccc(c23)N(C)C1(C)C | 61.2% (inactive) |
| Nc1ccc2nc3c(=O)[nH]c(=S)[nH]c3nc2c1 | -3.17% (inactive) |
| CC(=O)N(C1=C(Cl)C(=O)c2ccccc2C1=O)c1ccc(C(=O)O)cc1 | 64.4% (inactive) |
| COc1ccc(N(CC(=O)N/N=C/c2cccc3c2OCCO3)S(=O)(=O)c2ccc(NC(C)=O)cc2)cc1 | 19.1% (inactive) |
| O=C(Nc1ccccc1Cl)/C(Cl)=C(\Cl)S(=O)c1ccccc1 (stereo not given) | -5.2% (inactive) |
| CC(C)(C)Nc1c(N)c(=O)oc2ccccc12 | -27.1% (inactive) |
| CCCc1nc2oc3c(OCC)ncnc3c2c2c1COC(C)(C)C2 | 14.9% (inactive) |
| COCCNC(=O)Nc1ccc2nc(-c3ccco3)c(-c3ccco3)nc2c1 | -20.8% (inactive) |
| CCOC(=O)C1=C(c2ccc(OC)cc2)C(=O)c2ccccc2C1=O | 75% (inactive) |
| CCn1cc(C(=O)NCc2ccc3c(c2)OCO3)c2cc(OC)c(OC)cc2c1=O | 45.9% (inactive) |
| Cc1cc(C(=O)CCl)c(C)n1CC1COc2ccccc2O1 (stereo not given) | 11% (inactive) |
| CC(=O)/C(=N\Nc1ccc(Cl)cc1Cl)Sc1cccc2cccnc12 | -44.8% (active) |
| O=C(CSc1cccc2cccnc12)N/N=C/c1cccnc1 | -46.6% (active) |

| SMILES | inhibition |
| --- | --- |
| CCOC(=O)CSc1nc2ccc(C)cc2n2cnnc12 | 63.8% (inactive) |
| Cc1ccc(Nc2nc(-c3sc(NC(=O)c4ccccc4)nc3C)cs2)cc1 | 12.1% (inactive) |
| O=C1C(Cl)=C(Oc2ccccc2)C(=O)c2ccccc21 | 77.7% (inactive) |
| O=C(c1cccnc1)N(c1cc2sc(=O)oc2c2ccccc12)S(=O)(=O)c1ccccc1 | -5% (inactive) |
| C[N+](C)(CCCCCC[N+](C)(C)CCCN1C(=O)c2cccc3cccc(c23)C1=O)CCCN1C(=O)c2cccc3cccc(c23)C1=O | -82% (active) |
| Clc1cccc(N=C2NN=C(c3ccc4c(c3)OCCO4)CS2)c1 | -99.6% (active) |
| Cc1cc(C2=NNC(=Nc3ccc(S(=O)(=O)N4CCOCC4)cc3)SC2)c(C)n1CC1CCCO1 (stereo not given) | -55.8% (active) |
| CCC(=C/c1sc2ccc3ccccc3c2[n+]1C)/C=C1\Sc2ccc3ccccc3c2N1C | 24.1% (inactive) |
| O=c1[nH]c2ccccc2n2c(-c3ccccc3)nnc12 | 58.5% (inactive) |
| COc1ccc(C(CCN(Cc2ccc(OC)c(OC)c2)C(=O)CCl)c2ccccc2)cc1 (stereo not given) | 17.4% (inactive) |
| O=c1ccc2c(-c3ccccc3S(=O)(=O)O)c3ccc(O)c(O)c3oc-2c1O | 14.4% (inactive) |
| COC(=O)c1ccc(NCc2cc(O)ccc2O)cc1 | 65.1% (inactive) |
| O=C(CSc1n[nH]c(-c2cccnc2)n1)Nc1ccnc2ccccc12 | 46% (inactive) |
| CCc1ccc2c(c1)C1(NN=C(c3ccccc3)S1)C(=O)N2 (stereo not given) | -13.6% (inactive) |
| Cc1ccc2oc(=O)c3cnn(CC(=O)N4CCCCCC4)c3c2c1 | -63.5% (active) |
| O=C(NC1=CC(=O)c2ccccc2C1=O)c1ccccc1 | 69.9% (inactive) |
| CCOc1cc(/C=N/n2cnnc2)c(Br)cc1O | 28.4% (inactive) |
